Data taken from the supplement of paper PMC10849652.
About 7,900 targets were measured; listed, in parts, are those with a hit and a random draw of the rest. About 0.6% of all pairs of compound and target were hits. Unmarked numbers belong to inactive results.

Tests used:
Test in all cases: log2 fold change, soluble protein after heating vs DMSO (PISA); higher = thermal stabilisation; K562 cells, 10 uM, 30 min; active = over 0.2 and 3.5 SD of the protein, either way, in both replicates (recomputed)
erlotinib = compound: C#Cc1cccc(Nc2ncnc3cc(OCCOC)c(OCCOC)cc23)c1 [erlotinib]
In short: (§1)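 Aliquots of K562 cells (2×10^6 cells/mL) treated with 10 μM compound for 30 min were heated for 3 min over 48°C-58°C. After pooling and extraction in PBS with 0.5% NP-40 at 4°C, soluble protein from a 21,000xg, 90 min spin was quantified by TMTpro 16plex LC-MS/MS with channel sums equalised. Thermal stability is expressed against control samples, from duplicates, as a log2 fold change.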

[1] = compound: C/C(=N\NC(=O)C1=CC(=CC=C1)S(=O)(=O)N2CCOCC2)/C3=C(C=CC(=C3)Cl)O
In short: as §1

[2] = compound: C1=CC(=C(C=C1Cl)C2=NC3=NC=CN=C3C(=N2)NC4=CC=NC=C4)F
In short: as §1

[3] = compound: C1=CC(=CC=C1C2=NC3=C(N2)C=C(C=C3)C(=O)N)OC4=CC=C(C=C4)Cl
In short: as §1

[4] = compound: C1=CC2=C(C=CC(=C2)/C=C\3/C(=O)NC(=NCC4=CC=CS4)S3)N=C1
In short: as §1

[5] = compound: C1=CC2=NC=CN=C2C=C1/C=C/3\C(=O)NC(=O)S3
In short: as §1

[6] = compound: C1=CC=C(C=C1)C2=NC(=C(N2)C3=CC=NC=C3)C4=CC(=C(C=C4)Cl)O
In short: as §1

[7] = compound: C1=CC=C2C(=C1)C3=NNC4=CC=CC(=C43)C2=O
In short: as §1

[8] = compound: C1CCN(C1)C(=O)NC2=CC=CC(=C2)NC3=NC=C(C(=N3)NCCC4=CN=CN4)Br
In short: as §1

[9] = compound: C1CN(CCC1(CC2=CC=C(C=C2)Cl)N)C3=NC=NC4=C3C=CN4
In short: as §1

RRP12 (UniProt Q5JTH9)
log2 fold change (erlotinib): 0.074
log2 fold change [1]: -0.3
log2 fold change [2]: -0.172
log2 fold change [3]: 0.028
log2 fold change [4]: -0.04
log2 fold change [5]: 0.038
log2 fold change [6]: 0.166
log2 fold change [7]: 0.205
log2 fold change [8]: 0.079
log2 fold change [9]: 0.054

RBM26 isoform 2 (UniProt Q5T8P6)
log2 fold change (erlotinib): 0.174
log2 fold change [1]: 0.216
log2 fold change [2]: 0.25
log2 fold change [3]: -0.004
log2 fold change [4]: -0.018
log2 fold change [5]: 0
log2 fold change [6]: 0.113
log2 fold change [7]: 0.002
log2 fold change [8]: -0.027
log2 fold change [9]: 0.012

SCD (UniProt O00767)
Chain of UniProt O00767 (O00767 whole entry, looked up): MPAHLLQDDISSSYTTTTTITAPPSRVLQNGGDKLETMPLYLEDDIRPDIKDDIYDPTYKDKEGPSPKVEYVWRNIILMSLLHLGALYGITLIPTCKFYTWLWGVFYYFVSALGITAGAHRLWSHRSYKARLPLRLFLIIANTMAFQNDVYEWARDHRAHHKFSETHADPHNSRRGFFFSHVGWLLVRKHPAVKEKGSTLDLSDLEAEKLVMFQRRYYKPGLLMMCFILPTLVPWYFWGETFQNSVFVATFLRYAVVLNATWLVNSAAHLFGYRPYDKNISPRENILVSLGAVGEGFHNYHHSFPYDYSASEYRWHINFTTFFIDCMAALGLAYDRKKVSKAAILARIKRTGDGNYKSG
log2 fold change (erlotinib): 0.022
log2 fold change [1]: -0.256
log2 fold change [2]: 0.143
log2 fold change [3]: -0.008
log2 fold change [4]: 0.024
log2 fold change [5]: 0.04
log2 fold change [6]: -0.059
log2 fold change [7]: -0.006
log2 fold change [8]: 0.126
log2 fold change [9]: 0.023

SF3B5 (UniProt Q9BWJ5)
Chain of UniProt Q9BWJ5 (Q9BWJ5 whole entry, looked up): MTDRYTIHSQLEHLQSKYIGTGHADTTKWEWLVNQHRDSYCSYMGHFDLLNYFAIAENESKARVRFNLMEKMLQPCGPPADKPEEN
log2 fold change (erlotinib): -0.088
log2 fold change [1]: -0.04
log2 fold change [2]: 0.319
log2 fold change [3]: 0.051
log2 fold change [4]: 0.023
log2 fold change [5]: 0.199
log2 fold change [7]: 0.107
log2 fold change [8]: -0.104
log2 fold change [9]: -0.002

SEC23IP (UniProt Q9Y6Y8)
log2 fold change (erlotinib): 0.03
log2 fold change [1]: 0.022
log2 fold change [2]: -0.013
log2 fold change [3]: -0.037
log2 fold change [4]: 0.028
log2 fold change [5]: 0.229
log2 fold change [6]: -0.023
log2 fold change [7]: -0.027
log2 fold change [8]: -0.008
log2 fold change [9]: -0.061

RCOR1 (UniProt Q9UKL0)
Chain of UniProt Q9UKL0 (Q9UKL0 whole entry, looked up): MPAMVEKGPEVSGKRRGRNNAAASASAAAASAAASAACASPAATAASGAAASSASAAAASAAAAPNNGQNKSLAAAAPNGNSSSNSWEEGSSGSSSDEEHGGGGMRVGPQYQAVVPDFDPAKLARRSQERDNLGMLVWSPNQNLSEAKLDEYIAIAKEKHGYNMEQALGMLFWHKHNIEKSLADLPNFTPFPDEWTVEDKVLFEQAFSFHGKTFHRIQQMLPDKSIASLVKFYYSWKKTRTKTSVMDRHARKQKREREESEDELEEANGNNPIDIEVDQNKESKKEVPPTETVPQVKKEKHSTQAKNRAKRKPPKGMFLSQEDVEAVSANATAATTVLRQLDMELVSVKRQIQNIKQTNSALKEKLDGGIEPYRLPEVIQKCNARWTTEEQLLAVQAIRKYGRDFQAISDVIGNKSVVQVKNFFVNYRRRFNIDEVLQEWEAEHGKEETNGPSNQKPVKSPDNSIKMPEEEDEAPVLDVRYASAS
log2 fold change (erlotinib): 0.033
log2 fold change [1]: 0.069
log2 fold change [2]: -0.043
log2 fold change [3]: -0.056
log2 fold change [4]: 0.134
log2 fold change [5]: -0.013
log2 fold change [6]: 0.076
log2 fold change [7]: -0.011
log2 fold change [8]: -0.006
log2 fold change [9]: -0.043

RALGPS2 (UniProt Q86X27)
Chain of UniProt Q86X27 (Q86X27 whole entry, looked up): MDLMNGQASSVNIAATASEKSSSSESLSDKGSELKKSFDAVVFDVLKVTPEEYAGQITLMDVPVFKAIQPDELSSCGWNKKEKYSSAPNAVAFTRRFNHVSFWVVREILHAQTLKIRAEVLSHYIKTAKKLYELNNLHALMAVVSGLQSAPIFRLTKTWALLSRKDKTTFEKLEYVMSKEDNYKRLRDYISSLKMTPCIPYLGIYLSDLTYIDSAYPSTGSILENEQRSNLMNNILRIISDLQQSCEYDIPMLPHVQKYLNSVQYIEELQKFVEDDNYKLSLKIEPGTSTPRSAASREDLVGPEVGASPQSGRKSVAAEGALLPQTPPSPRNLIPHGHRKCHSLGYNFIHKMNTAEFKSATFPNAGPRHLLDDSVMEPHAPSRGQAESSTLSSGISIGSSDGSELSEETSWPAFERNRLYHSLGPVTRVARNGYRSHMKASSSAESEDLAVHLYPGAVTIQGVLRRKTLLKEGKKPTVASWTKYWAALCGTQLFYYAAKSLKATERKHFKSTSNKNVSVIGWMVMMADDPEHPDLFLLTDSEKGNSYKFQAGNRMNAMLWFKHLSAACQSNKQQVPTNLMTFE
log2 fold change (erlotinib): -0.43
log2 fold change [1]: -0.07
log2 fold change [2]: -0.321
log2 fold change [3]: 0.037
log2 fold change [4]: -0.079
log2 fold change [5]: 0.111
log2 fold change [7]: -0.012
log2 fold change [8]: -0.06
log2 fold change [9]: 0.154

ROR2 (UniProt Q01974)
Chain of UniProt Q01974 (Q01974 whole entry, looked up): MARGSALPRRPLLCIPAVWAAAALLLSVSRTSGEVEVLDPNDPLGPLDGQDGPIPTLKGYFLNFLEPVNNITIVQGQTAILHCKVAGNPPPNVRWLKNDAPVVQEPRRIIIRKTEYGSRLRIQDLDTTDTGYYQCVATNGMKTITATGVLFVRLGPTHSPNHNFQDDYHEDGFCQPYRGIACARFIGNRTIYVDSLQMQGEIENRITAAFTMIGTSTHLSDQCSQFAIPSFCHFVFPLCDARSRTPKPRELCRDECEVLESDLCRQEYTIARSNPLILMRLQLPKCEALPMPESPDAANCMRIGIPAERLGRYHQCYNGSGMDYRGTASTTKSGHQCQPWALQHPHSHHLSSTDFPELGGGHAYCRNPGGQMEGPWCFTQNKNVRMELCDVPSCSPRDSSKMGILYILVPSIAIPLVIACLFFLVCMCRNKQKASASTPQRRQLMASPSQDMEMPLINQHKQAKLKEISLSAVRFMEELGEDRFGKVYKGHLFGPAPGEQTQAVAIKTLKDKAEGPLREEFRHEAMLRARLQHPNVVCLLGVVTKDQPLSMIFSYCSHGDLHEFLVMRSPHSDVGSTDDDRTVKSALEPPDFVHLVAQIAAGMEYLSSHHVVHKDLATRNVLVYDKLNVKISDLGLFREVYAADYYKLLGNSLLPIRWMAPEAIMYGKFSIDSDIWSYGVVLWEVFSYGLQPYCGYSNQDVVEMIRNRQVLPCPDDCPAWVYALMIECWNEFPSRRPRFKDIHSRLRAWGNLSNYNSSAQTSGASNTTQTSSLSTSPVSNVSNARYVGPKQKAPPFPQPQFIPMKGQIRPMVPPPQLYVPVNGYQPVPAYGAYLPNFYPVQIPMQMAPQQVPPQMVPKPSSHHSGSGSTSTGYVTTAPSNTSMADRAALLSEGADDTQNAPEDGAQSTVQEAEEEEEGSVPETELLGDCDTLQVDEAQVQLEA
log2 fold change (erlotinib): -0.045
log2 fold change [1]: 0.058
log2 fold change [2]: 0.01
log2 fold change [3]: 0.023
log2 fold change [4]: 0.02
log2 fold change [5]: 0.011
log2 fold change [6]: 0.076
log2 fold change [7]: -0.024
log2 fold change [8]: -0.041
log2 fold change [9]: -0.001

RAVER1 (UniProt E9PAU2)
log2 fold change (erlotinib): 0.218
log2 fold change [1]: 0.403
log2 fold change [2]: 0.042
log2 fold change [3]: 0.009
log2 fold change [4]: 0.002
log2 fold change [5]: -0.06
log2 fold change [6]: 0.257
log2 fold change [7]: -0.084
log2 fold change [8]: -0.05
log2 fold change [9]: -0.011

SEH1L isoform 1 (UniProt Q96EE3)
Chain of UniProt Q96EE3 (Q96EE3 whole entry, looked up): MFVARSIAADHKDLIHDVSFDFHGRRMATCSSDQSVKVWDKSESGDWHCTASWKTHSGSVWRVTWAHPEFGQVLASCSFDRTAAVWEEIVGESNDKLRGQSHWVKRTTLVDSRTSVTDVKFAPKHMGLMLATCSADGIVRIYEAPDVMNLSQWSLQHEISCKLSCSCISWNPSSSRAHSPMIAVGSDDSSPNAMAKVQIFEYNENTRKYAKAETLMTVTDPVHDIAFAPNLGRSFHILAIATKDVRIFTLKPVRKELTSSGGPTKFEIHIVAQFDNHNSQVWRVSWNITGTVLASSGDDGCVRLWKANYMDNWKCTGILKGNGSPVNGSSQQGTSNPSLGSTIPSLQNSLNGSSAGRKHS
log2 fold change (erlotinib): 0.018
log2 fold change [1]: 0.073
log2 fold change [2]: 0.012
log2 fold change [3]: 0.043
log2 fold change [4]: 0.049
log2 fold change [5]: 0.064
log2 fold change [6]: 0
log2 fold change [7]: -0.06
log2 fold change [8]: -0.02
log2 fold change [9]: 0.035

RPS6KA1 isoform 2 (UniProt Q15418)
Chain of UniProt Q15418 (Q15418 whole entry, looked up): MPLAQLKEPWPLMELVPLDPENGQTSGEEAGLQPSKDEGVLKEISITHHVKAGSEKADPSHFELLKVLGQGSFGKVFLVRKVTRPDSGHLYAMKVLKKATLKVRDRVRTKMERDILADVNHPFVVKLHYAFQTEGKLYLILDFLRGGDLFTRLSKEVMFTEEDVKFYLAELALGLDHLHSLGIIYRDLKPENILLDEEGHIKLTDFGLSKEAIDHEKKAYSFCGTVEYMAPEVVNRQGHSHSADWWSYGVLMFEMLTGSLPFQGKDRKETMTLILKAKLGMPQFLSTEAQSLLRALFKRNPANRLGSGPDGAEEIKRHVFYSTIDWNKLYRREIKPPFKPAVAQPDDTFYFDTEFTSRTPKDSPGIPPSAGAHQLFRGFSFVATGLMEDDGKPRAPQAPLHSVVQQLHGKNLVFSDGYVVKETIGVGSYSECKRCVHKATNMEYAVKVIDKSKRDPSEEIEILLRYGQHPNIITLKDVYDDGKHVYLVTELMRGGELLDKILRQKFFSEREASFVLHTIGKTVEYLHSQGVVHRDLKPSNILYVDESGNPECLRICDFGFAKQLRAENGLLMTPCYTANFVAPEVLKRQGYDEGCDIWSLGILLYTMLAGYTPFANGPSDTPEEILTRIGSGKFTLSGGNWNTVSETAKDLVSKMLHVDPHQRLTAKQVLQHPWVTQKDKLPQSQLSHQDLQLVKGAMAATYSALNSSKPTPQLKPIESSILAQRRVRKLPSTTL
log2 fold change (erlotinib): -0.032
log2 fold change [1]: 0.104
log2 fold change [2]: -0.082
log2 fold change [3]: 0.107
log2 fold change [4]: 0.034
log2 fold change [5]: 0.039
log2 fold change [6]: -0.135
log2 fold change [7]: -0.377 (active)
log2 fold change [8]: -0.093
log2 fold change [9]: 0.023

RARS (UniProt P54136)
Chain of UniProt P54136 (P54136 whole entry, looked up): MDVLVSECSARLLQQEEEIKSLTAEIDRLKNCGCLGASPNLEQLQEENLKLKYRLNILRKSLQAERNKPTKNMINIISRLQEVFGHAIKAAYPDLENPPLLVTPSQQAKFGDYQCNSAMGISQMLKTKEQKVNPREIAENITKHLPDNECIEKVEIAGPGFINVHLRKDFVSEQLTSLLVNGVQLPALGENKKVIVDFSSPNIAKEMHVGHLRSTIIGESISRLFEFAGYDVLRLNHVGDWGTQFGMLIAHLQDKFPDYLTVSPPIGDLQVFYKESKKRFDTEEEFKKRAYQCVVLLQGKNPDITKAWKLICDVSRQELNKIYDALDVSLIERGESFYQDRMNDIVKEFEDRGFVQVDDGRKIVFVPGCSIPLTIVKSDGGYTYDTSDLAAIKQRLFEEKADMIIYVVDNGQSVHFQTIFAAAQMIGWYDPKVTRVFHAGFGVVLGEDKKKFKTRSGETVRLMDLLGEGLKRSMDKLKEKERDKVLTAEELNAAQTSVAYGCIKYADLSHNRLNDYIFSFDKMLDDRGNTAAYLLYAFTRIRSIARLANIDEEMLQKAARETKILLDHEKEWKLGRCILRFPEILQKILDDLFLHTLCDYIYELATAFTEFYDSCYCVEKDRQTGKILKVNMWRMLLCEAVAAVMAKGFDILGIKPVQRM
log2 fold change (erlotinib): 0.023
log2 fold change [1]: 0.011
log2 fold change [2]: -0.169
log2 fold change [3]: -0.007
log2 fold change [4]: 0.019
log2 fold change [5]: 0
log2 fold change [6]: -0.046
log2 fold change [7]: -0.005
log2 fold change [8]: 0.07
log2 fold change [9]: -0.155

RSRC2 (UniProt Q7L4I2)
log2 fold change (erlotinib): 0.023
log2 fold change [1]: -0.01
log2 fold change [2]: -0.009
log2 fold change [3]: -0.012
log2 fold change [4]: -0.05
log2 fold change [5]: 0.018
log2 fold change [6]: 0.019
log2 fold change [7]: -0.032
log2 fold change [8]: 0
log2 fold change [9]: 0.012

SCCPDH (UniProt Q8NBX0)
Chain of UniProt Q8NBX0 (Q8NBX0 whole entry, looked up): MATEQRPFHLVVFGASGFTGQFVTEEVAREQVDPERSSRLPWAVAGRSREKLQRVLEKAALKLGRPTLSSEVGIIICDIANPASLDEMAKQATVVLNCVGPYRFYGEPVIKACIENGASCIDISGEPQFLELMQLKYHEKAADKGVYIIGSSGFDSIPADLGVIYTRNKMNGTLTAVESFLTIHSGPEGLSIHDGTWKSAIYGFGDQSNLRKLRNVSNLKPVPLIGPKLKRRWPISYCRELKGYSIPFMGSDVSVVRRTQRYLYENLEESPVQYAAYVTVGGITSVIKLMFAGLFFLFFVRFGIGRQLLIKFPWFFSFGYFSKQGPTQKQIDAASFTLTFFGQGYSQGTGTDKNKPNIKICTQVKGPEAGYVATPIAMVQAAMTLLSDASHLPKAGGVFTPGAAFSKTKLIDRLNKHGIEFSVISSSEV
log2 fold change (erlotinib): -0.047
log2 fold change [1]: -0.021
log2 fold change [2]: 0.079
log2 fold change [3]: -0.065
log2 fold change [4]: 0.019
log2 fold change [5]: 0.051
log2 fold change [6]: 0.037
log2 fold change [7]: 0.03
log2 fold change [8]: 0.011
log2 fold change [9]: 0.064

SDHC (UniProt Q99643)
Chain of UniProt Q99643 (Q99643 whole entry, looked up): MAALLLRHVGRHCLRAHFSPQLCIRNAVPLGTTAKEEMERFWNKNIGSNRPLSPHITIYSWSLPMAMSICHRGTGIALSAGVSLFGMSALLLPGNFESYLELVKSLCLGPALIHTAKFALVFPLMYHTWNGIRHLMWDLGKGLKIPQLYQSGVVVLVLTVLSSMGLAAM
log2 fold change (erlotinib): -0.017
log2 fold change [1]: 0.033
log2 fold change [2]: -0.015
log2 fold change [3]: 0.033
log2 fold change [4]: -0.013
log2 fold change [5]: 0.17
log2 fold change [6]: 0.104
log2 fold change [7]: 0.102
log2 fold change [8]: 0.008
log2 fold change [9]: 0.02
